Results: PubChem BioAssay AID489025 (Southern Research Specialized Biocontainment Screening …, 2010)
About 790 (34%) of roughly 2,300 compounds were called active. The list shows a part of the results. Results with a measured potency or affinity are listed apart. A number with no mark means an inactive call. The rule behind the calls is not given here.

Experiment: THP-1 cell cytotoxicity, dose response, cytotoxicity control for non-replicating M. tuberculosis project (AID 489025)
Conditions: THP-1 cell viability; series mostly up to 40 µM; viability: at the top concentration

Compound | viability [%]
Clc1ccc(SCCCCn2ccnc2)cc1 | 70.5
O=C(O)c1ccc(NS(=O)(=O)/C=C/c2ccccc2)cc1O | 115
Cc1cc(C)cc(NC(=O)COC(=O)CC2CCCC2)c1 | 116
O=C(COc1ccc(Nc2ccccc2)cc1)OCC(=O)N1CCCCC1 | 110
COc1cccc(CC2(CO)CCCN(Cc3sc(N4CCCC4)nc3Cl)C2)c1 (stereo not drawn) | 73.3
O=C(COc1ccc(Cl)cc1)Nc1ccc(Cl)cn1 | 108
CCCc1nnc(-c2ccc(OC)cc2)o1 | 114
c1ccc(-c2n[nH]c(-c3ccccn3)n2)nc1 | 95.7
O=C(COc1ccc(Cl)cc1)Nc1ccccc1Cl | 105
CC(C)(C)OC(=O)NCCc1nnc(S(=O)(=O)Cc2ccc(Cl)cc2Cl)o1 | 112
OCC#CCSc1nnc(-c2ccc(Br)cc2)o1 | 95.2
Cc1cccc(NCc2nnc(-c3ccccc3)o2)c1C | 110
CCOc1ccc(-c2ccc(SCC)nn2)cc1 | 90
O=C(CCSc1ccccn1)c1ccccc1 | 92.2
O=C(NC1CCCC1)c1nc2c(nnn2Cc2cccc(Cl)c2)c(=O)[nH]1 | 74
CC(C)(C)c1ccc(OCCC(=O)OCC(=O)NC2CCCCC2)cc1 | 89.7
CC(C)(C)c1ccc(-c2nc(C#N)c(NCCCn3ccnc3)o2)cc1 | 74.9
N#Cc1nc(-c2cccs2)oc1NCCc1ccccc1 | 86.1
CCOCCOC(=O)COc1ccc2c(-c3ccccc3)cc(=O)oc2c1 | 96.5
CCc1nnc(NC(=O)CN2CCN(Cc3ccc(F)cc3)CC2)s1 | 95.2
Cc1ccc2nc(NC(=O)COC(=O)c3ccc(Br)o3)sc2c1 | 109
CC1CCN(C(=O)COC(=O)CCc2c[nH]c3ccccc23)CC1 | 101
COc1ccc2c3c(cccc13)OCC2=O | 94
O=C1/C(=C/c2cccs2)COc2ccccc21 | 98.4
O=C(c1ccco1)N1CCN(c2ccc(F)cc2)CC1 | 90.3

Compound | viability [%]
O=S(=O)(NCc1cccnc1)c1ccc(Cl)c(Cl)c1Cl | 103
Cc1cc(C=C2C(=O)NC(=S)NC2=O)c(C)n1C1CCCC1 | 89.8
CCCn1nnnc1NCc1ccc(CC)cc1 | 101
CCc1ccc(/C=N/NC(=O)c2ccccn2)cc1 | 81
O=C(N/N=C/C=C/c1ccccc1)c1ccccn1 | 110
Cc1ccc(-c2noc(CCCC(=O)Nc3cccnc3)n2)cc1 | 87
Cc1ccc(NCCC(=O)c2cccs2)cc1 | 105
CCCCCCCC(=O)NNC(=O)c1ccc(F)cc1 | 73
CCCCCCCC(=O)N/N=C(/C)c1c(O)cc(C)oc1=O | 88.7
CCCCn1nnc(NC(=O)COc2ccc(Cl)c(C)c2)n1 | 120
CCCOC(=O)c1ccc(NC(=O)c2ccccc2OC)cc1 | 85.5
CN1CCC(O)(c2ccc(Cl)cc2)C(C(=O)c2ccc(Cl)cc2)C1 (stereo not drawn) | 84.8
CCN(CC)S(=O)(=O)c1ccc(C(=O)OCn2nnc3ccccc3c2=O)cc1 | 122
C/C(=N\NC(=O)c1ccco1)c1cc(Cl)sc1Cl | 99.9
C=C1Cn2c(nnc2-c2ccc(Cl)cc2)S1 | 110
Cc1ccc2nc(C)c3c(c2c1)COC3 | 90.3
O=C(OCn1nnc2ccccc2c1=O)C1CCCCC1 | 119
O=C(COc1ccccc1)NC1CCCCC1 | 97.7
CCOC(=O)COc1ccc2c(c1)C(=O)CC1(CCCCC1)O2 | 87
CCOc1ccc(NC(=O)CCNC(=O)c2ccc(Br)cc2)cc1 | 106
CC1CCN(C(=O)c2ccc(-c3ccccc3Cl)o2)CC1 | 98.6
O=C(c1ccc(-c2ccc([N+](=O)[O-])cc2)o1)N1CCN(S(=O)(=O)c2cccs2)CC1 | 79.7
O=C(COc1cccc2ccccc12)Nc1nc2ccccc2[nH]1 | 85.1
CCCN(Cc1nnc(-c2ccccc2Cl)o1)C(=O)c1cc([N+](=O)[O-])cc([N+](=O)[O-])c1 | 95.2
Cc1ccc(OCC(=O)Nc2ccc([N+](=O)[O-])cc2)cc1 | 116

Compound | viability [%]
COc1ccc(CCOC(=O)c2ccc(N)c([N+](=O)[O-])c2)cc1 | 104
COc1ccc(C(=O)COC(=O)COc2ccc(C)c(C)c2)cc1 | 123
CC(C)CN(Cc1c(O)ccc2ccccc12)CC(C)C | 112
Cn1c(=O)c2c(=O)cc(NNC(=O)CC#N)[nH]c2n(C)c1=O | 96.6
O=C(C/C=N\OCc1ccc([N+](=O)[O-])cc1)Nc1ccccc1 | 101
CN(CC(=O)Nc1ccc(Cl)cc1)C1CCCCC1 | 107
Cc1ccc(CO/N=C/c2c(O)cc(C)oc2=O)cc1 | 107
Cc1cc(C)n2nc(S(=O)(=O)Nc3c(Cl)cccc3Cl)nc2n1 | 117
CS(=O)(=O)Nc1cccc2cccnc12 | 82.3
CCSc1nc(O)c(C2OC(=O)c3c2ccc(OC)c3OC)c(=O)n1-c1ccccc1 (stereo not drawn) | 105
COc1cc(/C=C/c2ccc3c([N+](=O)[O-])cccc3n2)ccc1OCC(=O)O | 109
COc1cc(C=O)ccc1OCCCCOc1ccccc1[N+](=O)[O-] | 110
C=CCN(CC=C)CC(=O)Nc1ccc(S(N)(=O)=O)cc1 | 97.7
O=C(OCc1ccc([N+](=O)[O-])cc1)c1ccc2ccccc2n1 | 115
N#CC(C(=O)Nc1ccccc1)=C1Nc2ccccc2N1 | 84.1
CSCCC(=O)N1CCCC(CNC(=O)c2ccc(-c3ccccc3)cc2)C1 (stereo not drawn) | 76.2
Cc1[nH]n(S(=O)(=O)Cc2ccccc2)c(=O)c1N=Nc1ccccc1Cl | 117
O=C(N/N=C/C=C/c1ccccc1)c1ccncc1 | 101
O=C(NN=C(Cc1ccccc1)Cc1ccccc1)c1ccncc1 | 105
CN1/C(=C\C=N\NC(=O)c2cccnc2)C(C)(C)c2ccccc21 | 103
CCOC(=O)N1CCC(NC(=O)C2CCN(c3nc(-c4ccc(OC)cc4)no3)CC2)CC1 | 89.9
CCOC(=O)C1CCCN(Cc2nc(Cc3ccccc3Cl)no2)C1 (stereo not drawn) | 105
CCCNC(=O)OCC12CC3CC(CC(C3)C1)C2 | 94.7
O=C(CCCOc1ccccc1)OCn1nnc2ccccc2c1=O | 97.9
COc1ccccc1N1CCN(C(=O)CCn2c(=O)[nH]c3ccsc3c2=O)CC1 | 92.4

Compound | viability [%]
Cc1ccc(C(=O)COC(=O)c2cccs2)cc1 | 107
Cc1ccc(C(=O)CCC2CCCC2=O)cc1 (stereo not drawn) | 116
COc1ccc(-c2[nH]ncc2CN2CCCCCCC2)c(OC)c1 | 92.9
O=C(Nc1ccc(F)cc1F)c1cc2ccccc2oc1=O | 93.2
CC(C)Cc1cc(C(=O)Nc2ccc(F)cc2F)no1 | 94.8
O=C(COc1ccc(-c2ccccc2)cc1)Nc1cccnc1 | 77
CCCNC(=O)NC(=O)COc1ccc(-c2ccc(C#N)cc2)cc1 | 98.2
O=C(NC(=S)Nc1ccc(F)cc1)C1CCCCC1 | 102
CC1=CN2C(=N)/C(=C/c3ccc([N+](=O)[O-])o3)C(=O)N=C2S1 | 115
CN(/N=C/c1ccc([N+](=O)[O-])o1)c1ccccc1 | 87.6
CC(C)[C@H](NC(=O)c1ccc(Br)cc1)C(=O)NC1CCCCC1 | 108
COc1ccc(CCNc2nc(-c3ccccn3)cs2)cc1OC | 80.1
c1ccc(Nc2nc(-c3ccccn3)cs2)cc1 | 92.5
CN1CCN(c2cc3c(cc2F)c(=O)c(C(=O)O)cn3CCF)CC1 | 88.5
S=C1NC2(CCCC2)N=C1c1ccccc1 | 129
CCOC(=O)c1csc(-c2snnc2C)n1 | 95.3
COc1ccc(COC(=O)CCNC(=O)c2ccc(Cl)cc2)cc1 | 109
COC(=O)COc1cccc(NC(=O)c2ccc(Cl)cc2)c1 | 73.2
CC(C)N1CCc2c(sc(NC(=O)CCS(=O)(=O)c3ccccc3)c2C#N)C1 | 100
CNC(=O)COC(=O)c1ccc(-c2nc3ccccc3s2)s1 | 96.6
O=C(COc1ccc2ccccc2c1)NNC(=O)c1cccs1 | 88.3
Cc1cc(Cl)ccc1OCCCC(=O)NO | 82.2
Clc1cccc(CNCCNCc2cccc(Cl)c2)c1 | 85.5
CC(Cc1cccs1)NC(=O)c1cccc(Cl)c1 (stereo not drawn) | 85
Cc1ccc(NC(=O)COc2ccc3c(c2)CCC3)nc1 | 102

Compound | viability [%]
CCOC(=O)COc1cc(O)c2c(=O)cc(-c3ccccc3)oc2c1 | 118
COc1ccc(N2C(=O)C(F)(F)C2c2cccc(F)c2)cc1 (stereo not drawn) | 95.5
COCCNC(=O)CC(=O)N/N=C/c1cccc(C(=O)OC)c1 | 107
COC(=O)COc1cccc(/C=N/NC(=O)CCSc2ccccc2)c1 | 78.9
Cc1cc(C(=O)N/N=C/c2cccc(Cl)c2Cl)no1 | 101
NC(=O)N/N=C\c1cc(Br)ccc1O | 89.5
Clc1ccccc1CSc1nnc([C@@H]2CCCN2)o1 | 107
O=C(COC(=O)CCc1c[nH]c2ccccc12)Nc1ccc([N+](=O)[O-])cc1 | 95
CC1N(C)c2cccc3cccc(c23)N1C | 91.4
COC(=O)c1cccc(COC(=O)c2cc3ccccc3oc2=O)c1 | 128
Cc1cc(Cl)ccc1NNC(=O)c1c(C)noc1C | 125
O=C(NN=C1C2CC3CC1CC(Cl)(C3)C2)c1cccs1 | 104
O=C(N/N=C/C=C/c1ccccc1[N+](=O)[O-])c1ccncc1 | 113
O=C(COc1ccccc1)NNc1nc2ccccc2s1 | 108
O=C(NNc1nc2ccccc2s1)Nc1ccc(F)cc1 | 89.4
Clc1cccc(/C=N\Nc2nccs2)c1 | 101
O=[N+]([O-])c1cc(N=Nc2ccc3ccccc3c2)ccc1O | 83.7
Cc1cccc(N2CCN(Cc3ccc([N+](=O)[O-])o3)CC2)c1C | 70.8
CCCCOC(=O)c1ccc(NC(=O)c2nn(C)cc2Br)cc1 | 85.9
O=C(N/N=C/c1ccc[nH]1)c1ccncc1 | 123
O=C1NCC(O)=C1C=Nc1ccccc1O | 82
Cc1[nH]nc2c1C(c1ccc(-c3ccc(Cl)cc3)o1)C(C#N)=C(N)O2 (stereo not drawn) | 86.4
Cc1ccc(NCCC(=O)c2cccs2)cc1Cl | 110
